Records with an inconclusive call do not appear. A call without a number means that no potency is given here. Active and inactive are the calls of the source. Calls come from the whole dose curve; as a rule, active = well fitted inhibition curve with a large enough effect; inconclusive = small, poorly fitted or top-dose-only effect; inactive = flat fitted curve, though single readings scatter.
Test: P-glycoprotein substrates identified in KB-8-5-11 adenocarcinoma cell line, qHTS therapeutic library screen (AID 1346987); note: nearly all actives have a fitted effect of over 65% in size
Conditions: KB-8-5-11 (P-gp overexpressing) viability, CellTiter-Glo, 72 h; series mostly up to 44.5 µM
In short: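 Compounds are pinned in dose-response onto KB-8-5-11 cells (500 cells/well, colchicine-free medium) and left 72 h at 37 degree C. CellTiter-Glo luminescence then yields AC50 values.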
For CC(C)=C[C@@H]1[C@H](CO[C@@H]2O[C@H](CO)[C@@H](O)[C@H](O)[C@H]2O)C1(C)C, the Potency was “inactive”.
For CC(=O)OC/C(=C/C(=O)O)CC[C@@H]1C(C=O)=CC[C@@H]2C(C)(C)CCC[C@@]12C, the Potency was “inactive”.
With C=C[C@@]12COC(=O)C(=C)[C@@H]1[C@@H](O)[C@H](C(=C)C(=O)OC)[C@@H](O)C2 the Potency was “inactive”.
For COc1c(CCC(=O)O)cccc1O[C@@H]1O[C@H](CO)[C@@H](O)[C@H](O)[C@H]1O, the Potency was “inactive”.
For CC(=O)O[C@@H]1CC[C@@]2(C)C(CC[C@]3(C)C2[C@H](O)C=C2[C@H]4[C@@H](C)[C@H](C)CC[C@]4(C)CC[C@]23C)[C@@]1(C)C(=O)O (stereo partly drawn), the Potency was “inactive”.
For CN(C(=O)CO)c1c(I)c(C(=O)NCC(O)CO)c(I)c(C(=O)NCC(O)CO)c1I (stereo not drawn), the Potency was “inactive”.
For Nc1nc2c(ncn2C2OC3COP(=O)(O)OC3C2O)c(=O)[nH]1 (stereo not drawn), the Potency was “inactive”.
In the case of CCCCCCCCCCCCCCCC(=O)OCCC1CCN(CCCN2c3ccccc3Sc3ccc(S(=O)(=O)N(C)C)cc32)CC1, the Potency was “inactive”.
For COC(=O)CC1OC(C)C2=C(O)c3c(O)cccc3C(=O)C23OC13 (stereo not drawn), the Potency was 10.1 µM (active).
With COc1cc(N2CCOCC2)ccc1NC(=O)c1csc(-c2cccnc2)n1 the Potency was 11.6 µM (active).
With CCC(c1ccccc1)c1noc(CCN(CC)CC)n1 (stereo not drawn) the Potency was “inactive”.
For Cc1ccc(C)c(NC(=O)[C@@H]2CCCN2S(=O)(=O)c2cccc3cccnc23)c1, the Potency was “inactive”.
With CC#CCn1c(N2CCCC(N)C2)nc2c1c(=O)n(Cc1nc(C)c3ccccc3n1)c(=O)n2C (stereo not drawn) the Potency was “inactive”.
Potency is the fitted concentration of half-maximal effect.
